Reference: PubChem BioAssay AID1851 (National Center for Advancing Translational Sciences (NCATS), 2009)
Hit rate of the full screen: of about 16,000 compounds, about 5,100 (32%) were called active. Not shown: some 25% with an inconclusive outcome. Some of the results follow. Unmarked numbers belong to inactive results. Calls follow the shape of the dose curve; as a rule, active = well fitted curve in the direction sought with a large enough effect; inconclusive = small, poorly fitted or top-dose-only effect, or effect the other way; inactive = no such curve, though single readings can be large or run the other way.

molecular target: Cytochrome P450 3A4 (Homo sapiens) (UniProt P08684); assay: Cytochrome panel assay with activity outcomes; details: recombinant CYP, pro-luciferin dealkylation, luminescence, p450-cyp3a4; series mostly up to 57.1 µM
Sequence (P08684 whole entry, looked up): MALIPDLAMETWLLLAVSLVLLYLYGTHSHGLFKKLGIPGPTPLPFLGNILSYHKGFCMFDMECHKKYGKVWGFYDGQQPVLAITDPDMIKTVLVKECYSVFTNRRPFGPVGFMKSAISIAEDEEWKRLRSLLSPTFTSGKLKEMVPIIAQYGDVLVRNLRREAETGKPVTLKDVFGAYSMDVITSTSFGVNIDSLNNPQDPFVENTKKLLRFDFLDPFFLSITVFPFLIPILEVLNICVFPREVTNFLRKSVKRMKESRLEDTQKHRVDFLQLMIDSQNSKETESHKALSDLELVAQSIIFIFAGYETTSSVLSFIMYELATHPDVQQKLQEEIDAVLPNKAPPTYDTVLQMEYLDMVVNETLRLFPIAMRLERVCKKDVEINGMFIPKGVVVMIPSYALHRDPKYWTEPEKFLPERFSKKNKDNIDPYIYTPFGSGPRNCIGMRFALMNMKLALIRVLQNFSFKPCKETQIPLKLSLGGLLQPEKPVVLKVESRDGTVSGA
% is scaled to controls: 0 for no effect and ±100 for the full control effect.

SMILES	activity, negative = inhibition	AC50
O=C(Nc1cccn(Cc2ccc(F)cc2)c1=O)NC1CCCCC1		15.8 µM (active)
CCc1ccc(OCC(=O)NNC(=O)CSc2ncnc3sc(C)c(C)c23)cc1	1.75% [at 0.457 µM]	
COC(=O)c1[nH]c2cc(OC)ccc2c1NC(=O)c1ccc2c(c1)OCO2		7.94 µM (active)
CC(=O)SCC[N+](C)(C)C		inactive
Cc1c(CCO)c(=O)n(-c2ccccc2)n1S(=O)(=O)c1c(Cl)cc(Cl)cc1Cl		4.47 µM (active)
Cc1cc(C)cc(N(CC(=O)NCCSc2ccccn2)S(=O)(=O)c2ccccc2)c1		3.98 µM (active)
CC(=O)Nc1ccc(OC[C@@H](O)CNC(C)C)cc1		inactive
CC(=O)Nc1cccc(N2C(=O)CCC2=O)c1		inactive
c1ccc(Nc2ncnc3ccc(-c4cccnc4)cc23)cc1		2.51 µM (active)
Oc1c(C(O)(c2ccccc2)c2ccc3ccccc3c2O)ccc2ccccc12	-13.3% [at 11.4 µM]	
CC[C@H]1CN(C)[C@H]2Cc3c([nH]c4ccccc34)C(=O)C[C@H]1[C@H]2C(=O)OC	-21.4% [at 11.4 µM]	
O=S(=O)(N/N=C/c1ccc2c(c1)OCCO2)c1ccc(Cl)cc1		14.1 µM (active)
CCCn1cnc2c1c(=O)n(CCCCC(C)=O)c(=O)n2C		inactive
CN(C)c1ccc(-c2ccc3ncnc(NC4CC4)c3c2)cc1		3.16 µM (active)
N=C(N)C(N=Nc1ccccc1)C(=N)N (stereo not given)	-1.93% [at 11.4 µM]	
CCCCCSc1nncc(=O)[nH]1	2.96% [at 11.4 µM]	
Cc1noc(C)c1-c1nccc(NC2CC2)n1		2.51 µM (active)
Cc1noc(C)c1-c1cncnc1NCc1cccnc1		3.16 µM (active)
CN(Cc1ccco1)c1ccnc(-c2cccc(NS(C)(=O)=O)c2)n1		6.31 µM (active)
[N-]=[N+]=NC[C@@H]1O[C@@H](n2cnc3c(N)ncnc32)[C@@H]2O[C@@H]21	-11.8% [at 11.4 µM]	
CCOC(=O)c1c(C)c(C)n2c1NC(=O)C2	-20.8% [at 11.4 µM]	
C[C@@H](N=C(N)N)C(=O)O	-8.02% [at 11.4 µM]	
CC(=O)O[C@@H](C)C[N+](C)(C)C		inactive
N#Cc1cccc(-c2nccc(NCc3cccs3)n2)c1		10 µM (active)
Cc1noc(C)c1-c1cncnc1N(C)Cc1ccco1		3.16 µM (active)
C[C@]1(OC(=O)/C=C\c2ccccc2)C[C@@H](O)[C@@]2(O)C=CO[C@@H](O[C@H]3O[C@@H](CO)[C@@H](O)[C@@H](O)[C@@H]3O)[C@H]21		inactive
Cc1c(C(=O)NN2CCN(C)CC2)cccc1[N+](=O)[O-]		inactive
CS(=O)(=O)N(Cc1cc2ccccc2[nH]c1=O)C1CCCCC1		2.24 µM (active)

SMILES	activity, negative = inhibition	AC50
CN(C)Cc1ccccc1-c1cncnc1NCc1cccnc1		1.58 µM (active)
Cc1ccc([N+](=O)[O-])cc1NC(=S)NC(=O)C(C)(C)C		inactive
CCn1c(SCC(=O)N2CCN(S(=O)(=O)c3ccccc3)CC2)nnc1-c1cccs1		1.12 µM (active)
CC(=O)N1CCC2(CCCN(c3ncccn3)C2)CC1		inactive
CCc1c(C)c(C#N)c2nc3ccccc3n2c1Nc1c(C)n(C)n(-c2ccccc2)c1=O		7.94 µM (active)
CC(C)C(=O)C(C)(C)CCc1ccccn1	-11% [at 11.4 µM]	
CN1CCN(S(=O)(=O)c2cc([N+](=O)[O-])ccc2N2CCCCCC2)CC1		0.794 µM (active)
Cc1ccc(NC(=O)/C(=C\c2cccc([N+](=O)[O-])c2)NC(=O)c2cccs2)cc1		0.398 µM (active)
CCCC(=O)NCCc1c2n(c3ccc(OC)cc13)Cc1ccccc1-2		2.51 µM (active)
O=C1CCC(c2ccccc2)=NN1c1nc2ccccc2s1	-23.1% [at 11.4 µM]	
Oc1ccc2ccccc2c1C=NCc1c(O)ccc2ccccc12	-15.3% [at 11.4 µM]	
CCc1n[nH]c(=S)n1/N=C/c1ccc2c(c1)OCO2		14.1 µM (active)
Cc1ccc(OCC(=O)NNC(=O)CCc2ccccc2)cc1		inactive
CC(=O)Nc1ccc(-c2cc(-c3ccc(NC(C)=O)cc3)nc(-c3ccccc3)n2)cc1	-4.31% [at 2.29 µM]	
CS(=O)(=O)Nc1cccc(-c2ccc3ncnc(N4CCOCC4)c3c2)c1		7.94 µM (active)
O=C(NCc1ccco1)c1ccc2c(=O)n(-c3ccccc3)c(=S)[nH]c2c1		inactive
COc1ccc(C(=O)Nc2cccc3c2C(=O)NC3=O)cc1S(=O)(=O)N1CCOCC1	1.45% [at 2.29 µM]	
O=C(NCCc1ccc(O)cc1)c1ccc(Cl)cc1	1.62% [at 2.29 µM]	
CC(C)NC(=O)N1CCC2(CC1)CCN(C(=O)c1ccco1)CC2		inactive
COC(=O)CCC(=O)NNC(=O)c1ccc(Br)cc1		inactive
O=C(OC(C(=O)NC1CCCC1)c1ccncc1)C1=Cc2ccccc2OC1 (stereo not given)		3.98 µM (active)
CC(C)(C)N1C(=O)[C@H]2[C@H]3[C@H](O)[C@H](O)C/C(=N/OC[C@@H](O)COCc4ccco4)[C@@H]3CC[C@@H]2C1=O		5.01 µM (active)
COc1ccc(Nc2ncc(C(=O)N3CCN(c4ccc(F)cc4)CC3)c3ccccc23)cc1	-5.25% [at 2.29 µM]	
C=CC[C@@H]1C=C[C@H](ON=C(C)C)[C@H](CO)O1	-13.4% [at 11.4 µM]	
Cc1ccccc1-c1cncnc1NCc1cccnc1		0.631 µM (active)
O=C1CC[C@](CCc2nc3ccccc3[nH]2)(c2ccccc2)C(=O)N1	-26.9% [at 11.4 µM]	
CON(c1nc(N(C)C)nc(N(C)C)n1)S(=O)(=O)c1ccccc1Cl		12.6 µM (active)
